Reference: PubChem BioAssay (EPA / NIEHS)
A structure can be active in one record and inactive in another. Activity calls are given as the source filed them. How the source made its calls: active means hit-call score of the fitted dose curve at least 0.9, where 1 is the maximum; inactive means score below 0.9.

Read-out: Monocyte Chemoattractant Protein-1 (MCP1), CCL2 (gene 6347)
Assay: BSK_4H_MCP1: BioMAP Diversity Plus: 4H Assay for Monocyte Chemoattractant Protein-1 (MCP1) Biomarker Activity (AID 2283018)
Details: primary human endothelial cells (HUVEC); actives raise or lower the signal
Experimental: BSK_4H is a cell-based, multiplexed-readout assay that uses umbilical vein endothelium, a human vascular primary cell, with measurements taken at 24 hours after chemical dosing in a 96-well plate.BSK_4H_MCP1 is an assay component measured in the BSK_4H assay. It measures MCP-1 antibody related to regulation of gene expression using ELISA technology.Data from the assay component BSK_4H_MCP1 was analyzed into 1 assay endpoint. This assay endpoint, BSK_4H_MCP1, was analyzed with bidirectional fitting relative to DMSO as the negative control and baseline of activity. Using a type of binding reporter, gain or loss-of-signal activity can be used to understand changes in the signaling as they relate to the gene CCL2. Furthermore, this assay endpoint can be referred to as a primary readout, because this assay has produced multiple assay endpoints where this one serves a signaling function. To generalize the intended target to other relatable targets, this assay endpoint is annotated to the cytokine intended target family, where the subfamily is chemotactic factor.
The levels of cell surface (or secreted, indicated by the prefix "s") biomarker endpoints were measured by ELISA. Overt cytotoxicity to cells in confluent adherent cultures (all systems other than the BT system) was assessed by measuring total protein levels using sulforhodamine B (SRB) staining in parallel cultures at the time of biomarker measurements, indicated as SRB endpoints. For proliferation assays for adherent cell types, individual cell types are cultured at sub-confluence and relative cell numbers quantified by SRB staining at time points optimized for each system (48 h: 3C and CASM3C systems; 72 h: BT and HDF3CGF systems; 96 h: SAg system). SRB was performed by staining cells with 0.1% SRB after fixation with 10% TCA and reading wells at 560 nm.Viability and proliferation of PBMC (T cells) was quantified by Alamar Blue reduction for the SAg and BT systems. For PBMC viability (referred to as PBMC Cytotoxicity within the assay endpoint names), cells were plated (75,000/well in a 96-well plate) and then chemical samples added for 1 h before addition of activators, SEB and TSST-1 (20 ng/mL final concentration each). Cells were incubated for 90 h. Then, Alamar Blue (20 uL/well) (Invitrogen, Cat DAL1100) was added for 6 h, and the plates were read with a fluorescence microplate reader at 546/580 nm (excitation/emission). For PBMC proliferation, cells were plated and activated as above but incubated for only 16 h prior to addition of Alamar Blue. Plates were read after 6 h.

Compound | outcome | AC50
COc1cc(OC)nc(NC(=O)NS(=O)(=O)c2cc(NC=O)ccc2C(=O)N(C)C)n1 | inactive | 
CCOC1Oc2ccc(OS(C)(=O)=O)cc2C1(C)C (stereo not given) | inactive | 
COc1nn(CSP(=S)(OC)OC)c(=O)s1 | inactive | 
CNC(=O)CSP(=S)(OC)OC | inactive | 
Clc1ccccc1-c1nnc(-c2ccccc2Cl)nn1 |  | 20 µM (active)
O=C(O)COc1ccc(Cl)cc1Cl | inactive | 
Oc1cc(Cl)ccc1Oc1ccc(Cl)cc1Cl |  | 11.6 µM (active) [middle of 4 runs]
O=[N+]([O-])c1c(Cl)c(Cl)c(Cl)c(Cl)c1Cl | inactive | 
CCOc1nc(NC)nc(NC(=O)NS(=O)(=O)c2ccccc2C(=O)OC)n1 | inactive | 
O=C(O)CCCOc1ccc(Cl)cc1Cl | inactive | 
CC[C@H](C)[C@H]1O[C@]2(C=C[C@@H]1C)C[C@@H]1C[C@@H](C/C=C(\C)[C@@H](O[C@H]3C[C@H](OC)[C@@H](O[C@H]4C[C@H](OC)[C@@H](O)[C@H](C)O4)[C@H](C)O3)[C@@H](C)/C=C/C=C3\CO[C@@H]4[C@H](O)C(C)=C[C@@H](C(=O)O1)[C@]34O)O2 (tested in a mixture with another compound) |  | 6.96 µM (active)
O=C(Nc1ccccc1)Nc1cnns1 | inactive | 
C[C@H]1[C@H](c2ccc(Cl)cc2)SC(=O)N1C(=O)NC1CCCCC1 |  | 8.84 µM (active)
CCN(CC)C(=O)SCc1ccc(Cl)cc1 | inactive | 
CC(C)OC(=O)Nc1cccc(Cl)c1 | inactive | 
COP(=O)(OC)OC=C(Cl)Cl | inactive | 
O=C(O)C(F)(F)C(F)(F)C(F)(F)C(F)(F)C(F)(F)C(F)(F)C(F)(F)F | inactive | 
CNC(=O)Oc1cccc(N=CN(C)C)c1 | inactive | 
CCC(C)Nc1c([N+](=O)[O-])cc(C(C)(C)C)cc1[N+](=O)[O-] (stereo not given) |  | 20 µM (active)
CC1(C)C(C=C(Cl)Cl)C1C(=O)OC(C#N)c1ccc(F)c(Oc2ccccc2)c1 (stereo not given) |  | 7.95 µM (active)

Compound | outcome | AC50
CCc1ccc(C(=O)NN(C(=O)c2cc(C)cc(C)c2)C(C)(C)C)cc1 | inactive | 
COP(=S)(OC)Oc1ccc(SC)c(C)c1 | inactive | 
COC(=O)c1ccccc1CS(=O)(=O)NC(=O)Nc1nc(OC)cc(OC)n1 | inactive | 
O=C(NC(=O)c1c(F)cccc1F)Nc1ccc(OC(F)(F)C(F)OC(F)(F)F)c(Cl)c1 (stereo not given) | inactive | 
C#CCN1C(=O)COc2cc(F)c(N3C(=O)C4=C(CCCC4)C3=O)cc21 | inactive | 
N#CN | inactive | 
COC(=O)c1ccccc1S(=O)(=O)NC(=O)Nc1nc(C)nc(OC)n1 | inactive | 
COP(=S)(OC)Oc1ccc([N+](=O)[O-])cc1 | inactive | 
CC(C)(C)C(O)/C(=C\c1ccc(Cl)cc1Cl)n1cncn1 (stereo not given) |  | 22.6 µM (active)
Cc1[nH]c(=O)n(C(C)(C)C)c(=O)c1Cl | inactive | 
Oc1ccc(Cl)cc1Cc1ccccc1 | inactive | 14.5 µM (active) [middle of 5 runs]
N#Cc1c(Cl)c(Cl)c(Cl)c(C#N)c1Cl |  | 1.48 µM (active)
CCS(=O)(=O)c1cccnc1S(=O)(=O)NC(=O)Nc1nc(OC)cc(OC)n1 | inactive | 
ClC1C(Cl)C(Cl)C(Cl)C(Cl)C1Cl (stereo not given) | inactive | 
CC1(c2ccc(Oc3ccccc3)cc2)OC(=O)N(Nc2ccccc2)C1=O (stereo not given) |  | 16.3 µM (active)
CCOCN(C(=O)CCl)c1c(C)cccc1CC |  | 20 µM (active)
CCC(C)(NC(=O)c1cc(Cl)c(C)c(Cl)c1)C(=O)CCl (stereo not given) |  | 13.8 µM (active)
CNC(=O)/C=C(\C)OP(=O)(OC)OC | inactive | 
CC(C)(C)C(O)C(Oc1ccc(Cl)cc1)n1cncn1 (stereo not given) | inactive | 
